Among the data in PubChem BioAssay (NCI) are growth values, retold here.

The structures appear in SMILES notation. Values joined by “and” are separate entries in the source; they are usually repeats but may differ in a detail not shown here. Equal values may be shown once. About 83,000 compounds went through this panel and 20% of them were active in at least one assay; those are over-represented in the sample as a whole.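 Step 1: grow cells in 96-well plates. Step 2: add test compound at a single concentration. Step 3: incubate 48 h. Step 4: record percent growth.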 Some structures have more than one record in an assay (separate samples or runs), and their calls can disagree. Active and inactive are the calls of the source.

This assay concerns COLO 205 colon. The assay is described as follows: NCI-60 one-dose screen, 48 h (100 = growth as untreated, 0 = no growth, -100 = all killed). Particulars: 10 µM. The protocol: Cells are grown in 96 well plates and exposed to the test compound for 48 hours. Compounds are tested at a single concentration, which is 10^-5 M for most compounds. The reported endpoint is percent growth (GI% or GIPRCNT), where numbers from 0 - 100% represent growth inhibition, and numbers from -100% - 0 represent cell death. For example, a value of 40 represents 60% growth inhibition. A value of 0 means no net growth occurred over the course of the experiment. A value of -40 indicates 40% of cells at the beginning of the experiment died by the end of the experiment. A value of -100 means all cells are dead at the end of the experiment.
NCI-60 Human Tumor Cell Lines Screen was performed using the standard one-dose NCI protocol, which is described in more detail at https://dtp.cancer.gov/discovery_development/nci-60/default.htm.
Compounds with GIPRCNT values below 10 were considered active. Activity score was based on GIPRCNT using the following formula: […]
Score is 0 for GIPRCNT values of 100 or above, 50 for GIPRCNT values of 0, and 100 for GIPRCNT values of -100.
On to `CC(=O)O[C@@H]1[C@@H]2O[C@H]2[C@@](C)(O)C(=O)[C@@H](C)C/C=C/[C@H]2[C@@H]3O[C@]3(C)[C@@H](C)C3[C@H](Cc4ccccc4)NC(=O)[C@@]312` (stereo not given in full), for which the growth was 38.8% (inactive).

As to `CCCCCCCCCC(=O)N[C@@](C)(CC)C(=O)N1CCC[C@H]1C(=O)N[C@@H](CC(C)C)C(=O)N[C@@](C)(CC)C(=O)N[C@@H](CCC(N)=O)C(=O)N[C@H](CCC(N)=O)C(=O)NC(C)(C)C(=O)NC(C)(C)C(=O)N[C@@H](CCC(N)=O)C(=O)N[C@H](CC(C)C)C(=O)N[C@H](CO)CC(C)C`, the growth is -63.2% (active) and -52.1% (active). Turning to `C/C=C/CC(C)C(O)[C@H](NC(=O)[C@@H]1CCCN1C(=O)C(C)(C)NC(=O)CCCCCCCCC)C(=O)N[C@@](C)(CC)C(=O)N[C@@H](CCC(N)=O)C(=O)N[C@H](CCC(N)=O)C(=O)NC(C)(C)C(=O)NC(C)(C)C(=O)N[C@@H](CCC(N)=O)C(=O)N[C@H](CC(C)C)C(=O)N[C@H](CO)CC(C)C` (stereo not given in full), the growth is -10.4% (active) and 50.9% (inactive). In the case of `O=C(CCCc1ccc(N(CCCl)CCCl)cc1)OCc1ccccc1`, the growth was 98% (inactive). Consider `CC(=O)O[C@@H]1C[C@H]2O[C@@H]3C=C(C)CC[C@]3(C)[C@]1(C)[C@]21CO1`, for which the growth is -61.3% (active). In the case of `CCC(C)[C@H]1C(=O)O[C@H](C(C)C)C(=O)N(C)[C@@H](C(C)C)C(=O)O[C@H](C(C)C)C(=O)N(C)[C@@H](C(C)C)C(=O)O[C@H](C(C)C)C(=O)N1C` (stereo not given in full), the growth was -74.7% (active). As to `COC(=O)[C@H]1[C@@H](O)[C@@]2(O)c3c(OC)cc(OC)cc3O[C@@]2(c2ccc(OC)cc2)[C@@H]1c1ccccc1`, the growth was -71% (active). `C/C=C/CC(C)C(O)[C@H](NC(=O)[C@@H]1CCCN1C(=O)C(C)(C)NC(=O)CCCCCCC)C(=O)N[C@@](C)(CC)C(=O)N[C@@H](CCC(N)=O)C(=O)N[C@H](CCC(N)=O)C(=O)NC(C)(C)C(=O)NC(C)(C)C(=O)N[C@@H](CCC(N)=O)C(=O)N[C@H](CC(C)C)C(=O)N[C@H](CO)CC(C)C` (stereo not given in full): the growth is 118% (inactive) and -46.4% (active).

For `NC1CCc2cc(O)c(O)cc2C1` (stereo not given), the growth is 80.7% (inactive).

As for `CC1=C2C(=C[C@@](C)(COS(C)(=O)=O)[C@@H]2O)C(=O)[C@](C)(O)C12CC2`, the growth is -33.7% (active).

With `Cc1ccc(CNc2nc3ccc(OC/C(=C/F)CN)cc3o2)cn1`, the growth is 111% (inactive). Take `COc1cc(OC)c(S(=O)(=O)N(CCCl)CCCl)cc1C(=O)/C=C/c1ccc(Cl)cc1`: the growth was 101% (inactive).

With `CC1=C(CCC=NNC(N)=O)C2=C(C)C3(CC3)[C@@](C)(O)C(=O)C2=C1`, the growth is -86.4% (active). Take `C=C1[C@@H](C)C2[C@H](Cc3ccccc3)NC(=O)[C@]23[C@H](OC(C)=O)/C=C/[C@@](C)(O)C(=O)[C@@H](C)C/C=C/[C@H]3[C@@H]1O` (stereo not given in full): the growth was 35% (inactive). The figure for `N#Cc1c(-n2c(Br)c(Br)c3cc(Br)ccc32)[nH]c2c(Br)cc(Br)cc12` is -89.6% (active); for `CC1=C[C@H]2O[C@@H]3C[C@H]4OC(=O)/C=C\C=C\[C@H]([C@@H](C)O)OCC[C@@H](C)[C@H](O)C(=O)OC[C@@]2(CC1)[C@]4(C)[C@]31CO1` it is -57.8% (active); for `C[C@@H]1CCC/C=C/[C@H]2C[C@@H](O)C[C@@H]2[C@@H](O)/C=C/C(=O)O1` it is -84.3% (active).

Take `CC1=C2C(=C[C@@](C)(COC(=O)c3ccc(S(=O)(=O)F)cc3)[C@@H]2O)C(=O)[C@](C)(O)C12CC2`: the growth was -58.5% (active).

For the compound `CC(C)(O)/C=C/C(=O)[C@](C)(O)[C@H]1[C@H](O)C[C@@]2(C)[C@H]3CC=C4[C@@H](C[C@H](O)C(=O)C4(C)C)[C@]3(C)C(=O)C[C@]12C`, the growth was 34.3% (inactive).

For the compound `C/C=C/CC(C)C(O)[C@H](NC(=O)[C@@H]1CCCN1C(=O)C(C)(C)NC(=O)CCCCCCCCC)C(=O)N[C@@](C)(CC)C(=O)N[C@@H](CCC(N)=O)C(=O)N[C@H](CCC(N)=O)C(=O)NC(C)(C)C(=O)N[C@@](C)(CC)C(=O)N[C@@H](CCC(N)=O)C(=O)N[C@H](CC(C)C)C(=O)N[C@H](CO)CC(C)C` (stereo not given in full), the growth is 104% (inactive) and -60.2% (active).

As to `CC1=C2C(=O)[C@](C)(CO)C=C2C(=O)[C@](C)(O)C12CC2`, the growth is -12.1% (active). For `CC1=C(CN(O)C(N)=O)C2=C(C)C3(CC3)[C@@](C)(O)C(=O)C2=C1`, the growth was -35.9% (active). In the case of `N#Cc1nc(-c2ccccc2)oc1N1CCC(S(=O)(=O)F)CC1` it was 114% (inactive). On to `COc1cc2c(O[C@@H]3OC[C@H](OC(C)=O)[C@H](OC(C)=O)[C@H]3O)c3c(c(-c4ccc5c(c4)OCO5)c2cc1OC)C(=O)OC3`, for which the growth was 5.65% (active). Consider `COC1[C@@H]2C[C@H]3C(C)(C)O[C@@](C/C=C(/C)C(=O)O)(C2=O)[C@]32Oc3c(CC=C(C)C)c4c(c(O)c3C(=O)[C@H]12)C=CC(C)(C)O4` (stereo not given in full), for which the growth is -72.1% (active).

For the compound `COc1cc(C)c(-c2ccc(OC)c(=O)cc2C)c(OC)c1OC`, the growth was -29.2% (active) and 94.5% (inactive).

On to `C/C=C/CC(C)C(O)[C@H](NC(=O)[C@@H]1CCCN1C(=O)C(C)(C)NC(=O)CCCCCCCCC)C(=O)NC(C)(C)C(=O)N[C@@H](CCC(N)=O)C(=O)N[C@H](CCC(N)=O)C(=O)NC(C)(C)C(=O)NC(C)(C)C(=O)N[C@@H](CCC(N)=O)C(=O)N[C@H](CC(C)C)C(=O)N[C@H](CO)CC(C)C` (stereo not given in full), for which the growth was -82.7% (active) and -41.1% (active).

On to `CN1C(=O)[C@]23SSC1(C)C(=O)N2[C@H]1Nc2ccccc2C1([C@@]12c4ccccc4N[C@@H]1N1C(=O)C4(C)SS[C@]1(C(=O)N4C)[C@H]2O)[C@@H]3O` (stereo not given in full), for which the growth was -88.9% (active). In the case of `CN(CCF)/N=N/c1nc[nH]c1C(N)=O`, the growth is 39.1% (inactive).

Take `CC(C)=CCc1c2c(c(O)c3c1O[C@]14C(=C[C@@H]5C[C@H]1C(C)(C)O[C@@]4(C/C=C(/C)C(=O)O)C5=O)C3=O)C=CC(C)(C)O2`: the growth was -79.8% (active). On to `CC1=C(CN(O)C(N)=O)C2=C(C)C3(CC3)[C@](C)(O)C(=O)C2=C1`, for which the growth is -11.9% (active).

With `C[C@@H]1C[C@H]2C(=O)O[C@@H](C)C(NC(=O)[C@H](Cc3cc(F)cc(F)c3)NC(=O)Nc3ccc(OS(=O)(=O)F)cc3)C(=O)N3CCC[C@H]3C(=O)N3CCO[C@H](C)[C@H]3C(=O)N[C@@H](CO)C(=O)N2C1` (stereo not given in full), the growth is -19.1% (active). As for `C/C=C\C(=O)O[C@@H]1CC2O[C@@H]3C=C(C)C(=O)C[C@]3(C)[C@]1(C)[C@]21CO1`, the growth is -55.3% (active).

`CC1=C2C(=C[C@@](C)(COC(=O)c3ccc(S(=O)(=O)F)cc3)[C@@H]2OC(=O)c2ccc(S(=O)(=O)F)cc2)C(=O)[C@](C)(O)C12CC2`: the growth is -78.1% (active).

With `CC1=C[C@H]2O[C@@H]3C[C@@H](O)[C@](C)([C@@]2(C)CC1)[C@@]31CO1`, the growth is 3.33% (active). On to `COc1cccc2c1cc([N+](=O)[O-])c1c(C(=O)O)cc3c(c12)OCO3`, for which the growth was 18.1% (inactive). As to `CC1=C2C(=C[C@@](C)(C=O)[C@@H]2O)C(=O)[C@](C)(O)C12CC2`, the growth was -28.2% (active).

On to `COc1cc2c(O[C@@H]3OC[C@H](O)[C@H](O)[C@H]3O)c3c(c(-c4ccc5c(c4)OCO5)c2cc1OC)C(=O)OC3`, for which the growth is 11.6% (inactive). Regarding `COc1cc2c(cc1OC)[C@@H]1N(CC2)C(=O)c2ccccc2[C@@]1(C)C(=O)O`, the growth is 115% (inactive).

For `CC1=C[C@H]2O[C@@H]3C[C@H]4OC(=O)/C=C\C=C\[C@H]([C@@H](C)O)OCC/C(C)=C/C(=O)OC[C@@]2(CC1)[C@]4(C)[C@]31CO1`, the growth is -62.3% (active).
